Our source for the binding signal values is PMC7862700, “An all-to-all approach to the identification of sequence-specific readers for epigenetic DNA modifications on cytosine”.

What all share (experiment): DAPPL (digital affinity profiling via proximity ligation, sequencing); 10 mM Tris-HCl pH 7.5, 50 mM NaCl, 1 mM DTT, 4% glycerol, room temperature, 30 min; GST-TFs on glutathione beads, 16-mer random dsDNA library, 0.1% formaldehyde crosslink after washing; high values mean tight binding
What all share (settings): protein: recombinant; tags: N-terminal GST; dsDNA, one strand shown

One experiment deals with T1, FLI1 (Homo sapiens, UniProt Q01543 1-452).
T1 sequence: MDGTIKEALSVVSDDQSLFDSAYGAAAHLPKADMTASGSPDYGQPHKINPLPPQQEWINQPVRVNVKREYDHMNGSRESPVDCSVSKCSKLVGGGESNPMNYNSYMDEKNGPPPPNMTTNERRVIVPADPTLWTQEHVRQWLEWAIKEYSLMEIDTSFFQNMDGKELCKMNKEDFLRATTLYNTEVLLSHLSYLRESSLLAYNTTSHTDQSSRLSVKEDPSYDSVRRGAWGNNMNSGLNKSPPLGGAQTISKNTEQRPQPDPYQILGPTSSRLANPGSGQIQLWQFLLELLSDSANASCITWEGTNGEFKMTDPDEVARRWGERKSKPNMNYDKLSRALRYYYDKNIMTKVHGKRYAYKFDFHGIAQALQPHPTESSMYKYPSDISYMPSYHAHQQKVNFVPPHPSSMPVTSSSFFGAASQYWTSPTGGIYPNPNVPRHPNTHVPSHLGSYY
In outline: (§1)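 Binding signal is given per hexamer as its read frequency for a factor divided by its frequency in the tag-only sample. GST-fused human transcription factors were expressed in yeast, captured on glutathione beads, barcoded with DNA and pooled with that sample, then incubated with 200 nmole of a 16-mer random double-stranded DNA library in Tris/NaCl/DTT/glycerol buffer for 30 min at room temperature. The pools were then washed, crosslinked, proximity-ligated, amplified by PCR and sequenced on an Illumina NextSeq500.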

For another experiment, the target named is T2, ELK1 (Homo sapiens, UniProt P19419 1-428).
T2 sequence: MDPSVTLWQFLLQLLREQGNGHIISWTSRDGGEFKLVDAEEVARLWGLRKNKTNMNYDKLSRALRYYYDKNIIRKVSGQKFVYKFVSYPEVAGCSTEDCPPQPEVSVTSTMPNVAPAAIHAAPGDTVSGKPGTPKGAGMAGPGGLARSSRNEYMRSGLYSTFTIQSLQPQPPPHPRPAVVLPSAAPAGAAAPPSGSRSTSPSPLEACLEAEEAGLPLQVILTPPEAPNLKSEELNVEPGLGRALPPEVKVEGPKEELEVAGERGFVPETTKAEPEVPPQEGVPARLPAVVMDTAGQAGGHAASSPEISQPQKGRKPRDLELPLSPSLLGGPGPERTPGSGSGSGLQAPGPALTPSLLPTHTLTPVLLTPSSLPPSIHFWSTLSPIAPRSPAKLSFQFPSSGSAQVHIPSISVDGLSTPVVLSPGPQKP
In a few lines:
as §1

Another experiment deals with T3, GABPA (Homo sapiens, UniProt Q06546 1-454).
T3 sequence: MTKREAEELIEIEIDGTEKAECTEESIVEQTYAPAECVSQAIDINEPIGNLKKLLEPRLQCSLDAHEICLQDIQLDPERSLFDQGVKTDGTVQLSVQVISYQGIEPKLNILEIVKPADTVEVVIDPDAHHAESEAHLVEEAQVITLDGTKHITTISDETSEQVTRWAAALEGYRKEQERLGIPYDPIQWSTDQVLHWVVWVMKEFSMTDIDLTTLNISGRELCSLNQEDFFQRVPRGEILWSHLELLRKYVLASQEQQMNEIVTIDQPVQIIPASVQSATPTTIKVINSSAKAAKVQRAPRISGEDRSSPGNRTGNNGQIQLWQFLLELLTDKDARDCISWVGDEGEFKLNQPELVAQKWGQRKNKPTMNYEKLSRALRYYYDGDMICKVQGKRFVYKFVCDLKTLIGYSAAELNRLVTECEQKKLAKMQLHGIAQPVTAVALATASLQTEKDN
In a few lines:
as §1

In a further experiment the target is T4, ERG (Homo sapiens, UniProt P11308 1-479).
T4 sequence: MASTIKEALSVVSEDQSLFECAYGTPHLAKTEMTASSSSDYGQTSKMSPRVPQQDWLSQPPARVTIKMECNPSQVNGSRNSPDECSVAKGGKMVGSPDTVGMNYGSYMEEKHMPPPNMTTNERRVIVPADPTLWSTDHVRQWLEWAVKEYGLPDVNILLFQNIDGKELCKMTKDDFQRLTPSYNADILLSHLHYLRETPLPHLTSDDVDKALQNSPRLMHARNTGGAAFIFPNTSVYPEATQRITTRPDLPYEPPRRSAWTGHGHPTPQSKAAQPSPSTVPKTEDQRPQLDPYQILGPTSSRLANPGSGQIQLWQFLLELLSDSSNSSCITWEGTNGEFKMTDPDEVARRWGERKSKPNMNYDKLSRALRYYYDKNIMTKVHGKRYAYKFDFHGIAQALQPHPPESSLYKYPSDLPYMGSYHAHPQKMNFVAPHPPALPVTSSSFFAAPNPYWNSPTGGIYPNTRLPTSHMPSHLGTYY
In a few lines:
as §1

In the next experiment the target is ELF1 (Homo sapiens, UniProt P32519 1-619). In outline: as §1
Sequence of ELF1 (P32519 whole entry): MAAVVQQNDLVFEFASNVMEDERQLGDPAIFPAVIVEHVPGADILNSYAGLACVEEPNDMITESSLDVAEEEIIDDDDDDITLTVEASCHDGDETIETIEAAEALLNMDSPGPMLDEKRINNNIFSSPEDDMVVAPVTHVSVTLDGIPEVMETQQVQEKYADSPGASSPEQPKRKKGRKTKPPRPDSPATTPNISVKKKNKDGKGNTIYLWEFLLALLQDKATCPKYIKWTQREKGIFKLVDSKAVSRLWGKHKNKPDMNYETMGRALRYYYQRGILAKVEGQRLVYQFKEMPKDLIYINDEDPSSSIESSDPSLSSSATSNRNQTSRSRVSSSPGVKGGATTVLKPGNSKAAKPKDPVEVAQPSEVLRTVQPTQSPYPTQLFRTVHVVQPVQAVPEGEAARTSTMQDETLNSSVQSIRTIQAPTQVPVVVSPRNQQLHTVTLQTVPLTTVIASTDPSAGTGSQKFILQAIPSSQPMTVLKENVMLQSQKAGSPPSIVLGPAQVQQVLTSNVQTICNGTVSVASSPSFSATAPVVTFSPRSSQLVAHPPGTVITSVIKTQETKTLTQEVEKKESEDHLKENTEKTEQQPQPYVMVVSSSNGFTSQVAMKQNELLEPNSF
For a further experiment, the target named is T5, EHF (Homo sapiens, UniProt Q9NZC4 1-300).
T5 sequence: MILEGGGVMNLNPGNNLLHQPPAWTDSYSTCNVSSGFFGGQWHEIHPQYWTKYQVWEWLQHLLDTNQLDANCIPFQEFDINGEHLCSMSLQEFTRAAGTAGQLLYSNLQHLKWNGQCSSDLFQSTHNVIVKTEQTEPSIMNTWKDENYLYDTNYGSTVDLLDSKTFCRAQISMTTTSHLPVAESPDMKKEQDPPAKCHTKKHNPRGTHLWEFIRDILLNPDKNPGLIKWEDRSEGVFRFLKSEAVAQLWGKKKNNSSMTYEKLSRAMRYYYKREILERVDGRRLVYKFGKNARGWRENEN
In outline:
as §1

A further experiment concerns the target SPI1 (Homo sapiens, UniProt P17947 1-270). In a few lines:
as §1

The next experiment addresses SPIB (Homo sapiens, UniProt Q01892 1-262). In outline:
as §1

Another experiment has as its target T6, ELK3 (Homo sapiens, UniProt P41970 1-407).
T6 sequence: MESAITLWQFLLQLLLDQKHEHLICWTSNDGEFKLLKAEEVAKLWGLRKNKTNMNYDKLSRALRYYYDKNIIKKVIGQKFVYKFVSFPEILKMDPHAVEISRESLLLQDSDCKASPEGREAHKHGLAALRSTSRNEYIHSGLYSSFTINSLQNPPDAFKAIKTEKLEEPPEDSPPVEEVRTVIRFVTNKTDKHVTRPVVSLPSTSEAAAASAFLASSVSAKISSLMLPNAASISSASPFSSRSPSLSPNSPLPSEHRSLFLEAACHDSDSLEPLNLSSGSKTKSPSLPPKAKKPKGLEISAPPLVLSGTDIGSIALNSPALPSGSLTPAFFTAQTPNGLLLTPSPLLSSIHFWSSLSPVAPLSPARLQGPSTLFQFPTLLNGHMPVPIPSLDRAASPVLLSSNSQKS
In a few lines: as §1

Sequence of SPIB (Q01892 whole entry): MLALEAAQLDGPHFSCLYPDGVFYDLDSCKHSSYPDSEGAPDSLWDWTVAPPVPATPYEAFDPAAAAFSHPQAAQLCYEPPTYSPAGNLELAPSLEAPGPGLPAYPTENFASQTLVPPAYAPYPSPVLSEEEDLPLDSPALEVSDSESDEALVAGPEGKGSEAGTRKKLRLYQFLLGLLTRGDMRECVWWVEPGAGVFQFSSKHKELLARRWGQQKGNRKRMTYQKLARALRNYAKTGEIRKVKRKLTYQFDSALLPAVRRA

Regarding TATTAA, the binding signal is 1.17 fold enrichment (6-mer frequency, TF over GST control) with FLI1; 1.13 fold enrichment (6-mer frequency, TF over GST control) in the experiment with ELK1; 1.16 fold enrichment (6-mer frequency, TF over GST control) in the experiment with GABPA; 1.12 fold enrichment (6-mer frequency, TF over GST control) in the experiment with ERG; 1.22 fold enrichment (6-mer frequency, TF over GST control) in the experiment with ELF1; 1.09 fold enrichment (6-mer frequency, TF over GST control) with EHF. For the same sequence, the binding signal with SPI1 is 1.06 fold enrichment (6-mer frequency, TF over GST control); with SPIB, 1.23 fold enrichment (6-mer frequency, TF over GST control); in the experiment with ELK3, 1.2 fold enrichment (6-mer frequency, TF over GST control).
CCCCCT: the binding signal with FLI1 is 1.22 fold enrichment (6-mer frequency, TF over GST control); with ELK1, 1.26 fold enrichment (6-mer frequency, TF over GST control); with GABPA, 1.25 fold enrichment (6-mer frequency, TF over GST control); in the experiment with ERG, 1.21 fold enrichment (6-mer frequency, TF over GST control); with ELF1 it was 1.33 fold enrichment (6-mer frequency, TF over GST control); with EHF, 1.26 fold enrichment (6-mer frequency, TF over GST control). Besides, the binding signal is 1.19 fold enrichment (6-mer frequency, TF over GST control) with SPI1; 1.24 fold enrichment (6-mer frequency, TF over GST control) in the experiment with SPIB; 1.32 fold enrichment (6-mer frequency, TF over GST control) with ELK3.
On to GGCTCC, for which the binding signal is 1.33 fold enrichment (6-mer frequency, TF over GST control) with FLI1; 1.29 fold enrichment (6-mer frequency, TF over GST control) with ELK1; 1.44 fold enrichment (6-mer frequency, TF over GST control) in the experiment with GABPA; 1.35 fold enrichment (6-mer frequency, TF over GST control) with ERG; 1.3 fold enrichment (6-mer frequency, TF over GST control) with ELF1; 1.31 fold enrichment (6-mer frequency, TF over GST control) with EHF. The binding signal with SPI1 was 1.22 fold enrichment (6-mer frequency, TF over GST control); with SPIB, 1.39 fold enrichment (6-mer frequency, TF over GST control); with ELK3 it was 1.27 fold enrichment (6-mer frequency, TF over GST control).
CCATTT: the binding signal with FLI1 was 1.25 fold enrichment (6-mer frequency, TF over GST control); in the experiment with ELK1, 1.29 fold enrichment (6-mer frequency, TF over GST control); with GABPA, 1.42 fold enrichment (6-mer frequency, TF over GST control); with ERG, 1.4 fold enrichment (6-mer frequency, TF over GST control); with ELF1 it was 1.27 fold enrichment (6-mer frequency, TF over GST control); with EHF, 1.31 fold enrichment (6-mer frequency, TF over GST control). The binding signal with SPI1 was 1.45 fold enrichment (6-mer frequency, TF over GST control); in the experiment with SPIB, 1.37 fold enrichment (6-mer frequency, TF over GST control); with ELK3, 1.33 fold enrichment (6-mer frequency, TF over GST control).
As for AACACT, the binding signal with FLI1 was 1.27 fold enrichment (6-mer frequency, TF over GST control); with ELK1 it was 1.38 fold enrichment (6-mer frequency, TF over GST control); in the experiment with GABPA, 1.32 fold enrichment (6-mer frequency, TF over GST control); with ERG, 1.31 fold enrichment (6-mer frequency, TF over GST control); with ELF1, 1.32 fold enrichment (6-mer frequency, TF over GST control); with EHF, 1.35 fold enrichment (6-mer frequency, TF over GST control). The binding signal in the experiment with SPI1 is 1.36 fold enrichment (6-mer frequency, TF over GST control); with SPIB it was 1.31 fold enrichment (6-mer frequency, TF over GST control); in the experiment with ELK3 it was 1.23 fold enrichment (6-mer frequency, TF over GST control).
Consider CCGGCT, for which the binding signal in the experiment with FLI1 is 1.75 fold enrichment (6-mer frequency, TF over GST control); with ELK1 it was 1.62 fold enrichment (6-mer frequency, TF over GST control); with GABPA, 1.65 fold enrichment (6-mer frequency, TF over GST control); in the experiment with ERG it was 1.74 fold enrichment (6-mer frequency, TF over GST control); with ELF1, 1.68 fold enrichment (6-mer frequency, TF over GST control); in the experiment with EHF, 1.77 fold enrichment (6-mer frequency, TF over GST control). The binding signal is 1.73 fold enrichment (6-mer frequency, TF over GST control) in the experiment with SPI1; 1.91 fold enrichment (6-mer frequency, TF over GST control) with SPIB; 1.62 fold enrichment (6-mer frequency, TF over GST control) with ELK3.
In the case of TATGCT, the binding signal with FLI1 was 1.28 fold enrichment (6-mer frequency, TF over GST control); in the experiment with ELK1, 1.28 fold enrichment (6-mer frequency, TF over GST control); with GABPA, 1.32 fold enrichment (6-mer frequency, TF over GST control); in the experiment with ERG, 1.26 fold enrichment (6-mer frequency, TF over GST control); with ELF1, 1.29 fold enrichment (6-mer frequency, TF over GST control); in the experiment with EHF, 1.33 fold enrichment (6-mer frequency, TF over GST control). For the same sequence, the binding signal was 1.41 fold enrichment (6-mer frequency, TF over GST control) with SPI1; 1.33 fold enrichment (6-mer frequency, TF over GST control) with SPIB; 1.22 fold enrichment (6-mer frequency, TF over GST control) with ELK3.
